Records with an inconclusive call do not appear. Entries that show only a call come without a potency. Active and inactive are the calls of the source. Calls come from the whole dose curve; as a rule, active = well fitted inhibition curve with a large enough effect; inconclusive = small, poorly fitted or top-dose-only effect; inactive = no such curve, though single readings can be large or run the other way.
Experiments:
[1] = qHTS Screen of the MIPE 4.0 Collection Against Ewings Sarcoma (EW8) (AID 1259255); note: nearly all actives have a fitted effect of over 35% in size
Procedure, shortened: (§1)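 Viability screen: 48 h incubation at 37C, 95% humidity, 5% CO2 with serially titrated compound, followed by CellTiter-Glo readout.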

[2] = qHTS Screen of the MIPE 4.0 Collection Against Ewings Sarcoma (TC32) (AID 1259256); note: nearly all actives have a fitted effect of over 45% in size
Procedure, shortened: as §1
Potency is the fitted concentration of half-maximal effect.

**Q.** Which Potency [1] does the source give for `CSCC[C@@H](NC(=O)[C@@H](Cc1ccccc1)NC(=O)CNC(=O)CNC(=O)[C@@H](N)Cc1ccc(O)cc1)C(=O)O` here?
**A.** inactive

**Q.** What about the Potency [2] of the same compound?
**A.** inactive

**Q.** For `O=C(O)CNC(=O)c1c(O)c2ccccc2n(Cc2ccccc2)c1=O`, which Potency [1] is on record?
**A.** 16.6 µM (active)

**Q.** Which Potency [1] does the source give for `CC(C)(C)[C@]1(O)C[C@@H]2OC(=O)C[C@@]23C(=O)O[C@@H]2OC(=O)[C@H](O)C213` (stereo partly specified) here?
**A.** inactive

**Q.** And the Potency [2]?
**A.** inactive

**Q.** For `CCNC(=O)C[C@@H]1N=C(c2ccc(Cl)cc2)c2cc(OC)ccc2-n2c(C)nnc21`, which Potency [1] is on record?
**A.** 7.43 µM (active)

**Q.** What about the Potency [2] of the same compound?
**A.** 3.72 µM (active)

**Q.** With `CC(C)N[C@@H]1CCn2c(=O)[nH]c3cccc(c32)[C@@H]1O` as the compound, how does the Potency [1] read?
**A.** 7.43 µM (active)

**Q.** And the Potency [2]?
**A.** 8.33 µM (active)

**Q.** For `CCN(CC)C(=O)c1ccc(C2=CC3(CCNCC3)Oc3cccc(O)c32)cc1`, which Potency [1] is on record?
**A.** inactive

**Q.** With `COc1cc([C@@H]2c3cc4c(cc3[C@@H](O)C3COC(=O)C32)OCO4)cc(OC)c1O` (stereo partly specified) as the compound, how does the Potency [1] read?
**A.** 0.0264 µM (active)

**Q.** What about the Potency [2] of the same compound?
**A.** inactive

**Q.** With `C[C@]12CC[C@H]3[C@@H](CCC4=CC(=O)CC[C@@]43C)[C@H]1CC[C@H]2OC(=O)CCC1CCCC1` as the compound, how does the Potency [1] read?
**A.** inactive

**Q.** And the Potency [2]?
**A.** inactive

**Q.** With `O=C(Oc1ccc([N+](=O)[O-])cc1)N1CCN(Cc2cccc(Oc3ccccc3)c2)CC1` as the compound, how does the Potency [1] read?
**A.** inactive

**Q.** What about the Potency [2] of the same compound?
**A.** inactive

**Q.** What does the source list for `Cc1c(N)nc([C@H](CC(N)=O)NC[C@@H](N)C(N)=O)nc1C(=O)N[C@H](C(=O)N[C@@H](C)[C@H](O)[C@@H](C)C(=O)N[C@@H](C(=O)NCCc1nc(-c2nc(C(=O)NCCC[S+](C)C)cs2)cs1)[C@@H](C)O)C(O[C@H]1O[C@H](CO)[C@H](O)[C@@H](O)[C@@H]1O[C@H]1O[C@H](CO)[C@@H](O)[C@H](OC(N)=O)[C@H]1O)c1cnc[nH]1` (stereo partly specified)?
**A.** Potency [1]: 0.264 µM (active); Potency [2]: 0.418 µM (active)

**Q.** Which results are given for `C[C@@H]1[C@H](O)[C@@H](C)C=CC=CCCC=CC=CC=CC=C[C@H](O[C@H]2O[C@@H](C)[C@H](O)[C@@H](N)[C@@H]2O)CC2O[C@](O)(C[C@@H](O)[C@H](O)CC[C@@H](O)C[C@@H](O)C[C@@H](O)CC(=O)O[C@H]1C)C[C@H](O)[C@H]2C(=O)O`?
**A.** Potency [1]: inactive; Potency [2]: inactive

**Q.** Which Potency [1] does the source give for `O=S(=O)(CC1CS1)c1ccc(Oc2ccccc2)cc1` (stereo unspecified) here?
**A.** 20.9 µM (active)

**Q.** And the Potency [2]?
**A.** 16.6 µM (active)

**Q.** For `CC(N[C@H]1C[C@H]1c1ccccc1)c1ccc2c(c1)OCCO2` (stereo partly specified), which Potency [1] is on record?
**A.** inactive

**Q.** With `CC[C@H]1C=CC=CC[C@@H](C)[C@H](O)[C@@](C)(O)C(=O)[C@@H](C)[C@H](O)[C@@H](C)C(=O)[C@@H](C)[C@H](O)[C@@H](C)C=CC(=O)O[C@@H]2[C@@H](C)[C@H](CC1)O[C@]1(CC[C@H](C)[C@H](C[C@@H](C)O)O1)[C@H]2C` as the compound, how does the Potency [1] read?
**A.** 4.69 µM (active)

**Q.** With `CC(C)(O)C=CC(=O)[C@](C)(O)[C@H]1[C@H](O)C[C@]2(C)[C@@H]3CC=C4[C@@H](C=C(O)C(=O)C4(C)C)[C@]3(C)C(=O)C[C@@]12C` as the compound, how does the Potency [1] read?
**A.** 0.118 µM (active)

**Q.** And the Potency [2]?
**A.** 0.0418 µM (active)

**Q.** Which Potency [1] does the source give for `O=[N+]([O-])c1ncc[nH]1` here?
**A.** inactive

**Q.** Which Potency [1] does the source give for `CC[C@@]1(O)C(=O)OCc2c1cc1n(c2=O)Cc2cc3ccccc3nc2-1` here?
**A.** 0.0118 µM (active)

**Q.** What about the Potency [2] of the same compound?
**A.** 0.0037 µM (active)

**Q.** Which results are given for `CC(=Cc1csc(C)n1)[C@@H]1C[C@H]2O[C@]2(C)CCC[C@H](C)[C@@H](O)[C@@H](C)C(=O)C(C)(C)[C@@H](O)CC(=O)O1`?
**A.** Potency [1]: inactive; Potency [2]: inactive

**Q.** Which results are given for `CC(C)[C@]12O[C@@H]1[C@@H]1O[C@]13[C@]1(O[C@H]1C[C@@H]1C4=C(CC[C@@]13C)C(=O)OC4)[C@H]2O`?
**A.** Potency [1]: inactive; Potency [2]: inactive

**Q.** What does the source list for `CC=C(C)C(=O)N[C@@H](c1ccccc1)[C@@H](O)C(=O)O[C@H]1C[C@@]2(O)[C@@H](OC(=O)c3ccccc3)[C@@H]3[C@]4(OC(C)=O)CO[C@@H]4C[C@H](O)[C@@]3(C)C(=O)[C@H](OC(C)=O)C(=C1C)C2(C)C`?
**A.** Potency [1]: inactive; Potency [2]: inactive

**Q.** Which Potency [1] does the source give for `O=C1CCC[C@@H]2[C@H]3CCCN4CCC[C@@H](CN12)[C@@H]34` here?
**A.** inactive

**Q.** What about the Potency [2] of the same compound?
**A.** inactive

**Q.** For `O=c1cccc2n1CC1CNC[C@H]2C1`, which Potency [1] is on record?
**A.** inactive

**Q.** With `C#CC1(O)CCC2C3CCC4=CC(=O)CCC4(C)C3CCC21C` (stereo unspecified) as the compound, how does the Potency [1] read?
**A.** inactive

**Q.** What about the Potency [2] of the same compound?
**A.** inactive

**Q.** With `C[C@H]1CCCC=CC2C[C@H](O)C[C@@H]2[C@H](O)C=CC(=O)O1` (stereo partly specified) as the compound, how does the Potency [1] read?
**A.** inactive

**Q.** What about the Potency [2] of the same compound?
**A.** inactive

**Q.** With `Cc1c(C(=O)Nc2cccc(C(F)(F)F)c2)cc(-c2ccccc2)n1CCCN1CCOCC1` as the compound, how does the Potency [1] read?
**A.** 16.6 µM (active)

**Q.** What about the Potency [2] of the same compound?
**A.** 8.33 µM (active)

**Q.** Which results are given for `CC(=Cc1csc(C)n1)[C@@H]1C[C@H]2O[C@@H]2CCC[C@H](C)[C@@H](O)[C@@H](C)C(=O)C(C)(C)[C@@H](O)CC(=O)O1`?
**A.** Potency [1]: inactive; Potency [2]: inactive
